Data: the supplement of paper PMC9135407
“And” between values parts separate entries of the source, which are not always exact repeats. Identical values can stand only once. Counter-ions that a name gives are not always drawn. Screen size: about 5,800 compounds; about 620 (11%) showed activity.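 The calls were made as follows: active = score above a cut-off or among the top three wells of a plate; in these data no inactive exceeds 0.85.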 Many of the other results were omitted from the sample, so actives are more common in it than they were.

System: primary human hepatic stellate cells (donor 1)
Assay: scaled lipid accumulation score (0 = DMSO-like, 1 = nortriptyline-like); higher = stronger HSC inactivation (lipid re-accumulation), active = hit call of the paper
Conditions: 48 h
[1] = library stock concentration: 10 mM
[2] = library stock concentration: 1 mM
[3] = library stock concentration: 3.33 mM
[4] = library stock concentration: 80 uM
[5] = library stock concentration: 400 uM
[6] = library stock concentration: 2 mM
[7] = library stock concentration: 5.9 mM

## Cc1onc(O)c1C[C@H](N)C(=O)O
[1]
  scaled lipid accumulation score: ≤ 0 (inactive)

## CCCCC/C=C\C/C=C\C/C=C\C/C=C\CCCC(=O)Nc1ccc([N+](=O)[O-])cc1 [Arachidonoyl p-Nitroaniline]
[2]
  scaled lipid accumulation score: ≤ 0 (inactive)

## c1cc2ccc(N3CCNCC3)cc2cn1 [7-piperazin-1-yl-Isoquinoline (hydrochloride)]
[2]
  scaled lipid accumulation score: ≤ 0 (inactive)

## CCN1CCN(C(=O)Cc2ccc(Nc3ncc(F)c(Nc4ccc(C(=O)Nc5ccccc5Cl)cc4)n3)cc2)CC1 [Aurora A Inhibitor I] [listing 1 of 2 here]
[3]
  scaled lipid accumulation score: 0.402 (inactive)

## CCN1CCN(C(=O)Cc2ccc(Nc3ncc(F)c(Nc4ccc(C(=O)Nc5ccccc5Cl)cc4)n3)cc2)CC1
[4]
  scaled lipid accumulation score: ≤ 0 (inactive)
[5]
  scaled lipid accumulation score: ≤ 0 (inactive)
[6]
  scaled lipid accumulation score: 0.676 (inactive)
[1]
  scaled lipid accumulation score: 0.801 (inactive)

## CCN1CCN(C(=O)Cc2ccc(Nc3ncc(F)c(Nc4ccc(C(=O)Nc5ccccc5Cl)cc4)n3)cc2)CC1 [Aurora A Inhibitor I] [listing 2 of 2 here]
[1]
  scaled lipid accumulation score: 1.24 (active)

## NC(Cn1oc(=O)[nH]c1=O)C(=O)O (single isomer, unassigned; (+)) [(+)-Quisqualic acid]
[1]
  scaled lipid accumulation score: ≤ 0 (inactive)

## CC[C@@H](CO)NC(=O)[C@@H]1C=C2c3cccc4c3c(cn4C)C[C@H]2N(C)C1 [Methysergide]
Library stock concentration: 5.7 mM
  scaled lipid accumulation score: ≤ 0 (inactive)

## CC[C@@H](CO)NC(=O)[C@@H]1C=C2c3cccc4c3c(cn4C)C[C@H]2N(C)C1 [Methysergide maleate]
[1]
  scaled lipid accumulation score: 0.458 (inactive) and 0.048 (inactive)

## CN1CC(CNC(=O)OCc2ccccc2)C[C@H]2c3cccc4c3c(cn4C)CC21 (stereo not given in full) [Metergoline]
[1]
  scaled lipid accumulation score: 1.05 (active)

## CO[C@]12C[C@@H](COC(=O)c3cncc(Br)c3)CN(C)[C@@H]1Cc1cn(C)c3cccc2c13 [Nicergoline]
  scaled lipid accumulation score: ≤ 0 (inactive)
[1]
  scaled lipid accumulation score: 0.682 (inactive) and 0.399 (inactive)

## CN1C[C@H](CNC(=O)OCc2ccccc2)C[C@@H]2c3cccc4c3c(cn4C)C[C@H]21 [Metergoline] [listing 1 of 3 here]
  scaled lipid accumulation score: 1.06 (active)

## CN1C[C@H](CNC(=O)OCc2ccccc2)C[C@@H]2c3cccc4c3c(cn4C)C[C@H]21 [Metergoline] [listing 2 of 3 here]
[1]
  scaled lipid accumulation score: 0.653 (inactive)

## CN1C[C@H](CNC(=O)OCc2ccccc2)C[C@@H]2c3cccc4c3c(cn4C)C[C@H]21 [Metergoline] [listing 3 of 3 here]
[1]
  scaled lipid accumulation score: 0.893 (active)

## CCOC(=O)CN1C(=O)CC(C[C@@H](O)C2C[C@@H](C)C[C@H](C)C2=O)CC1=O (stereo not given in full) [Cycloheximide-N-ethylethanoate]
Library stock concentration: 13.6 mM
  scaled lipid accumulation score: ≤ -0.021 (inactive)

## Cc1cc([C@@H]2CCCN2C)on1 [ABT-418 hydrochloride]
[1]
  scaled lipid accumulation score: ≤ 0 (inactive)

## CCOc1ccccc1-n1c(C(C)N2CCN(C(=O)COc3ccc(Cl)cc3)CC2)nc2ccccc2c1=O (stereo not given) [Erastin]
[3]
  scaled lipid accumulation score: ≤ -0.009 (inactive)
[1]
  scaled lipid accumulation score: 0.473 (inactive)

## C[N+]1(C)CCc2cc3c(cc2C1C1OC(=O)c2c1ccc1c2OCO1)OCO3 (single isomer, unassigned; (-)) [(-)-Bicuculline methobromide]
[1]
  scaled lipid accumulation score: ≤ 0 (inactive)

## O=C(O)/C=C/CO [trans-4-Hydroxycrotonic acid]
[1]
  scaled lipid accumulation score: 0.003 (inactive)

## CCCCCCCC/C=C\CCCCCCCC(=O)Nc1ccccc1 [Oleyl Anilide]
[2]
  scaled lipid accumulation score: 0.024 (inactive)

## CS(=O)(=O)Nc1ccc(Cc2noc(-c3ccc4[nH]cc(CCN)c4c3)n2)cc1
[1]
  scaled lipid accumulation score: ≤ 0 (inactive)

## COc1ccc(CCN2CCC(Nc3nc4ccccc4n3Cc3ccc(F)cc3)CC2)cc1 [Astemizole] [listing 1 of 3 here]
Library stock concentration: 4.4 mM
  scaled lipid accumulation score: 0.824 (inactive) and 0.409 (inactive)
[1]
  scaled lipid accumulation score: 0.475 (inactive)

## COc1ccc(CCN2CCC(Nc3nc4ccccc4n3Cc3ccc(F)cc3)CC2)cc1 [Astemizole] [listing 2 of 3 here]
[1]
  scaled lipid accumulation score: 0.907 (active)

## COc1ccc(C(=O)c2c(C)n(CCN3CCOCC3)c3ccccc23)cc1 [Pravadoline]
Library stock concentration: 5.3 mM
  scaled lipid accumulation score: ≤ -0.006 (inactive)

## COc1ccc(CCN2CCC(Nc3nc4ccccc4n3Cc3ccc(F)cc3)CC2)cc1 [Astemizole] [listing 3 of 3 here]
  scaled lipid accumulation score: 1 (active)

## CC(=O)N[C@H]1[C@@H](O[C@@H]2O[C@H](CC(O)[C@H]3O[C@@H](n4ccc(=O)[nH]c4=O)[C@H](O)[C@@H]3O)[C@H](O)[C@H](O)[C@H]2NC(=O)/C=C/CC(C)C)O[C@H](CO)[C@@H](N)[C@@H]1O (stereo not given in full) [Tunicamycin]
Library stock concentration: 7 mM
  scaled lipid accumulation score: 0.058 (inactive)

## CN1CC[C@@]2(C)c3cc(OC(=O)Nc4ccccc4)ccc3N(C)[C@@H]12 [Phenserine]
[1]
  scaled lipid accumulation score: 0.339 (inactive)

## NCCc1ccccn1
[1]
  scaled lipid accumulation score: ≤ 0 (inactive)

## CCCCCCC(=O)CCCCCC/C=C/C[C@@H](O)[C@H](O)[C@@](N)(CO)C(=O)O [Myriocin]
[2]
  scaled lipid accumulation score: 0.023 (inactive)

## O[C@H]1[C@H]2[C@H](O)CCCN2C[C@H]1O [swainsonine]
Library stock concentration: 28.9 mM
  scaled lipid accumulation score: 0.01 (inactive)

## Clc1ccc(N2CCN(Cc3c[nH]c4ncccc34)CC2)cc1 [L-745,870 trihydrochloride]
[1]
  scaled lipid accumulation score: 0.37 (inactive)

## Cl.Clc1ccc(N2CCN(Cc3c[nH]c4ncccc34)CC2)cc1 [L-745,870 hydrochloride]
[1]
  scaled lipid accumulation score: 0.902 (active)

## CC1=CC(=O)C2=C(C)C[C@H](O)[C@@H]3[C@H](OC(=O)[C@H]3C)[C@H]12 [Austricine hydrate]
  scaled lipid accumulation score: ≤ 0 (inactive)

## CCCCC[C@@H](/C=C/C=C\CCCCCCCC(=O)O)OO
Library stock concentration: 100 uM
  scaled lipid accumulation score: ≤ -0.021 (inactive)

## CO[C@@H]1C=C2CCN(C)[C@@H]2C2c3cc4c(cc3C(=O)OC21)OCO4 (stereo not given in full) [Ungerine nitrate]
  scaled lipid accumulation score: ≤ 0 (inactive)

## CCCCCCC(=O)O[C@H]1CC[C@H]2[C@@H]3CC(=O)C4=CC(=O)CC[C@]4(C)[C@H]3CC[C@]12C [6-keto Testosterone Enanthate]
[2]
  scaled lipid accumulation score: 0.048 (inactive)

## O=C1Nc2ccc(Cl)cc2C(c2ccccc2Cl)=NC1O (stereo not given) [Lorazepam]
[1]
  scaled lipid accumulation score: ≤ 0 (inactive)

## O=C1CC[C@@]2(O)[C@H]3Cc4ccc(O)c5c4[C@@]2(CCN3CC2CC2)[C@H]1O5 [Naltrexone hydrochloride dihydrate]
  scaled lipid accumulation score: ≤ 0 (inactive)

## Oc1ccc2c3c1O[C@H]1c4[nH]c5ccccc5c4C[C@@]4(O)[C@@H](C2)N(CC2CC2)CC[C@]314 [Naltrindole HCl]
Library stock concentration: 4.8 mM
  scaled lipid accumulation score: 0.264 (inactive)

## Oc1ccc2c3c1O[C@H]1c4[nH]c5ccccc5c4C[C@@]4(O)[C@@H](C2)N(CC2CC2)CC[C@]314 [Naltrindole]
[1]
  scaled lipid accumulation score: 0.713 (inactive)

## C=C(C)CN1CC[C@@]23c4c5ccc(O)c4O[C@H]2c2[nH]c4ccccc4c2C[C@]3(O)C1C5 [SDM25N hydrochloride]
[1]
  scaled lipid accumulation score: 0.625 (inactive)

## Oc1ccc2c3c1O[C@H]1c4[nH]c5c(c4C[C@@]4(O)[C@@H](C2)N(CC2CC2)CC[C@]314)C[C@@]1(O)[C@H]2Cc3ccc(O)c4c3[C@@]1(CCN2CC1CC1)[C@H]5O4 [nor-Binaltorphimine dihydrochloride]
[1]
  scaled lipid accumulation score: ≤ -0.055 (inactive) and ≤ 0 (inactive)

## Cl.Oc1ccc2c3c1O[C@H]1c4[nH]c5ccccc5c4C[C@@]4(O)C(C2)N(CC2CC2)CCC314 (stereo not given in full) [Naltrindole hydrochloride]
[1]
  scaled lipid accumulation score: 1.1 (active)

## O=C1CC[C@@]2(O)[C@H]3Cc4ccc(O)c5c4[C@@]2(CCN3CC2CC2)[C@H]1O5 [Naltrexone HCl]
[3]
  scaled lipid accumulation score: ≤ 0 (inactive)
[7]
  scaled lipid accumulation score: ≤ -0.006 (inactive)
[1]
  scaled lipid accumulation score: 0.025 (inactive)

## O=C1CC[C@@]2(O)[C@H]3Cc4ccc(O)c5c4[C@@]2(CCN3CC2CC2)[C@H]1O5 [Naltrexone hydrochloride]
[7]
  scaled lipid accumulation score: 0.019 (inactive)
[1]
  scaled lipid accumulation score: ≤ -0.045 (inactive) and ≤ -0.027 (inactive)

## O=C(O)/C=C\C(=O)O.O=C1/C(=C/c2ccccc2)C[C@@]2(O)C3Cc4ccc(O)c5c4[C@@]2(CCN3CC2CC2)[C@H]1O5 [BNTX maleate]
[1]
  scaled lipid accumulation score: 0.851 (active)

## Cl.Oc1ccc2c3c1O[C@H]1c4[nH]c5ccccc5c4C[C@@]4(O)C(C2)N(CC2CC2)CC[C@]314 [Naltrindole hydrochloride]
[1]
  scaled lipid accumulation score: 1.33 (active)

## O=C1/C(=C/c2ccccc2)C[C@@]2(O)[C@H]3Cc4ccc(O)c5c4[C@@]2(CCN3CC2CC2)[C@H]1O5 [BNTX maleate salt hydrate]
[1]
  scaled lipid accumulation score: ≤ -0.006 (inactive)

## CCCCCCC(C)(C)c1ccc([C@@H]2C[C@H](O)CC[C@H]2CCCO)c(O)c1
[2]
  scaled lipid accumulation score: 0.004 (inactive)

## CN/C(=N\S(=O)(=O)c1ccc(Cl)cc1)N1C[C@H](c2ccccc2)C(c2ccc(Cl)cc2)=N1
[2]
  scaled lipid accumulation score: ≤ 0 (inactive)

## COC[C@H]1OC(=O)c2coc3c2[C@@]1(C)C1=C(C3=O)[C@@H]2CCC(=O)[C@@]2(C)C[C@H]1OC(C)=O [Wortmannin]
[3]
  scaled lipid accumulation score: ≤ 0 (inactive)
[1]
  scaled lipid accumulation score: ≤ 0 (inactive)

## CCOC(=O)c1ncn2c1CN(C)C(=O)c1cc(N=[N+]=[N-])ccc1-2
[1]
  scaled lipid accumulation score: ≤ -0.001 (inactive)

## CC1=CCCC2C1(C)CCC(C)C2(C)CC/C(C)=C/Cn1c[n+](C)c2c(N)ncnc21 (stereo not given) [Agelasine (stereochemistry of diterpene unknown)]
[1]
  scaled lipid accumulation score: 0.317 (inactive)

## COc1ccc(N(C(=O)Oc2c(C)cccc2C)c2ccnc(Nc3ccc(N4CCN(C)CC4)cc3)n2)c(OC)c1
[4]
  scaled lipid accumulation score: 0.038 (inactive)
[5]
  scaled lipid accumulation score: 0.193 (inactive)
[6]
  scaled lipid accumulation score: ≤ 0 (inactive)
[3]
  scaled lipid accumulation score: 0.656 (inactive)
[1]
  scaled lipid accumulation score: 0.815 (inactive) and 0.679 (inactive)

## COc1ccc(-n2nc(C(F)(F)F)cc2-c2ccc(Cl)cc2)cc1
[1]
  scaled lipid accumulation score: 0.006 (inactive)

## COc1ccc(/C=C/C(=O)CC(=O)/C=C/c2ccc(OC)c(OC)c2)cc1OC [Dimethoxycurcumin]
[2]
  scaled lipid accumulation score: ≤ 0 (inactive)
